Test results published in ChEMBL document CHEMBL4513216, “Probing the Open Global Health Chemical Diversity Library for Multistage-Active Starting Points for Next-Generation Antimalarials” (ACS Infect Dis, 2020).
Among all 69,000 compounds or so, about 8,600 (12%) showed an effect of 50% or more. The sample holds strong results, similar compounds and a random draw of the others, so the mix is not that of the screen.

test system: Plasmodium berghei; assay: Screen against P. berghei liver stage (PbLuc), transformed with Luciferase, at 10uM; format: functional, HepG2; conditions: tested at 10 uM

SMILES	INHIBITION [%]
O=C(NC[C@H]1CCCO1)c1ccc(S(=O)(=O)N2C[C@H]3C[C@@H]2CN3)cc1	30.7
CS(=O)(=O)N1CCN(c2ccc(Nc3ccccn3)nn2)CC1	21.5
COc1cccc(CC(=O)N2CC[C@H]3[C@@H]2CCC(=O)N3C)c1	-3.51
CN(C)CCOCc1nnc2n1CCN(Cc1ccc(F)cc1)CC2	69.8
c1ccc(C[C@H]2CN(C3CCOCC3)CC[C@H]2OCC2CC2)cc1	-54.1
CC(C)c1cc(NCC2(CO)CCCC2)ncn1	44.3
CC(C)CC(=O)N(C)Cc1nc(C(F)(F)F)cs1	62.9
CCc1ccc(S(=O)(=O)Nc2ccn(CC(=O)OC)n2)cc1	-74
COc1ccnc(N(C)Cc2csc(C)n2)n1	-62.7
CCn1nc(C)c2nc(C(C)C)nc(NC)c21	16.8
O=C(NC1CCc2nccn2C1)c1ccc(NC2CC2)nc1 (configuration not stated)	7.58
CC(C)c1nccc(CN2CCCC(O)(CN(C)C)C2)n1 (configuration not stated)	7.92
CC(C)c1nc2c(n1C)CCN(Cc1cccc(OCC(N)=O)c1)C2	7.08
Cc1cccc(CN2CCC3(CCCN(Cc4cnn(C)c4)C3)C2)n1 (configuration not stated)	64.7
Cc1ccc(N2CCCC(c3[nH]ncc3Cc3ccccc3)C2)nn1 (configuration not stated)	47.2
CC(C)c1nccc(N2CCN(CC(=O)N3CCOCC3)CC2)n1	-0.96
CC1CCN(C(CNC(=O)CCn2cccn2)c2cccs2)CC1 (configuration not stated)	40.7
CCNC(=O)CCC(=O)NCC1(O)CCC(C(C)(C)C)CC1 (configuration not stated)	-23.8
Cc1noc(C)c1CCc1nc(C2CCOC2)no1 (configuration not stated)	-94.3
Cc1cc(CC(=O)NC2CCCN(c3ccccc3Cl)C2=O)n[nH]1 (configuration not stated)	8.44
Cc1cc(N(C)C)nc(N2CCn3c(nnc3C3CC3)C2)n1	21.2
CC1CCCCN1c1nc2c(c(=O)[nH]1)CCN(Cc1ccc(O)cc1)C2 (configuration not stated)	10
CCc1nnsc1C(=O)N(C)Cc1nnc2n1CCC2	22.9

SMILES	INHIBITION [%]
CC(C)c1nccc(CN2CCCC(O)(CN3CCCC3)C2)n1 (configuration not stated)	62
Cc1nc(C)c(C(=O)NCCOc2ccc(C(F)(F)F)cn2)o1	64.4
Cc1cnn(CC2CN(c3ncnc4[nH]ccc34)CCO2)c1 (configuration not stated)	19.4
CC(NCC(=O)Nc1ccc(N2CCCCCC2)cc1)c1cccs1 (configuration not stated)	64.9
CCc1nc(CN(C)CC(=O)N(C)C2CC2)cs1	42.6
O=C(C1CC(=O)N(C2CC2)C1)N1CCC(Oc2ccccc2Cl)CC1 (configuration not stated)	-6.88
O=C(CN1CCOC(Cn2cccn2)C1)NC(C1CC1)C1CC1 (configuration not stated)	58.2
CCCn1ncc(C(=O)N(C)Cc2cc(C3CC3)[nH]n2)c1C	40.6
COc1ccccc1CC(=O)N1CCC(NCc2ccncc2)CC1	22.275
Clc1cccc(C2CCN(c3ncnc4c3CCNC4)C2)c1 (configuration not stated)	83
Cc1n[nH]cc1CNC(C)c1cccc(N2CCCC2=O)c1 (configuration not stated)	0.643
Cc1ccsc1C(=O)Nc1cnn(CC(=O)NC2CCCC2)c1	-4.63
Cc1ccc(CNc2cc(C(=O)N3CCOCC3)nc(C)n2)cc1	-3.72
CCCNC(=O)c1nn(CC)cc1Cl	24.2
CS(=O)(=O)N1CCC(O)(Cn2c(C3CC3)nc3ccccc3c2=O)CC1	38.1
O=C1CCCN1CC1CN(C(=O)C2CCOCC2)Cc2nccn2C1 (configuration not stated)	0.542
Cc1cnc(CCNc2cccc(CC3CCCNC3)n2)s1 (configuration not stated)	41.5
CC(=O)N1N=C(COc2ccc(C)cc2)OC1c1ccc(N(C)C)cc1 (configuration not stated)	11.9
CS(=O)(=O)N1C[C@@H]2CCN(C(=O)c3ccco3)[C@@H]2C1	24.9
Nc1cncc(C(=O)N2Cc3ccccc3OC3(CCOCC3)C2)c1	22
CC[C@@]1(O)CCN(C(=O)c2ccc(CN3CCCCCC3)cc2)C[C@H]1O	3.03
Cc1cc(C)nc(NC2CC(=O)N(C)C2)n1 (configuration not stated)	63.3
CC(C)[C@H](NS(C)(=O)=O)C(=O)NCc1cc(-c2ccccc2)nn1C	20.4

SMILES	INHIBITION [%]
Cc1c(Br)cccc1C(=O)NCC1CCNCC1	39.7
Cn1cc(C(=O)NCc2cn3c(n2)CN(Cc2ccncc2)CC3)cn1	-4.88
Cc1cc(=O)[nH]c(=O)n1-c1cccc(Cl)c1Cl	17.1
C=C1C(C)(C)[C@@H]2CC[C@]1(C(=O)N1CCC(n3cc(CO)nn3)CC1)C2	54.5
O=C1CC2(CCN(CCCF)CC2)CN1Cc1cc(F)cc(F)c1	75.7
CC(=O)N1CCC(c2nccnc2Nc2cnccn2)CC1	-21.6
O=C1CC2(CCCCN2CC2CC2)CN1c1ccccc1 (configuration not stated)	-31.4
Cc1ccoc1C(=O)NC1CCN(Cc2ccccc2F)CC1	44.1
O=c1oc(-c2cccs2)nn1CC(O)c1ccccc1 (configuration not stated)	0.547
O=S(=O)(N1CCOCC1)N1CCOC(CCc2ccccc2)C1 (configuration not stated)	-23.4
Fc1ccc(-c2nnc(CN3CCn4c(nnc4C4CC4)C3)o2)cc1	0.0932
CCS(=O)(=O)NCC(=O)N1CCC(c2cc3ccccc3[nH]2)CC1	-17.8
Cn1cc(CN2CCC3(CC2)COC(COc2ccccn2)C3)cn1 (configuration not stated)	30.3
Cc1nc(C)c(C(=O)N2Cc3ccccc3OCC2Cn2ccnc2)o1 (configuration not stated)	25.8
CN1CCCC(c2cccc(CCC(=O)NCc3ccccn3)n2)C1 (configuration not stated)	3.91
COc1ccc(OC)c(CN(C)c2nc3c(cnn3C)c(=O)[nH]2)c1	4.3
Cc1ccc2c(n1)N(C)CCN(C(=O)NC1CC1)C2	1.28
O=C(O)c1cn(CC2CCCN(c3nc4ccccc4s3)C2)nn1 (configuration not stated)	46.6
O=C1N(Cc2cccc(F)c2)CCC12CCN(c1ccccn1)CC2	-15.9
CN(C)C(=O)c1cccc(C[S+]([O-])CC(=O)NC2CCCC2)c1 (configuration not stated)	54.4
COc1ccc2c(c1)nc1n2[C@@H](CNCc2ncccc2C)COC1	51
